Measured values from PubChem BioAssay.
Active and inactive are the calls of the source.

Assays:
[1] = system: PRMT1 (protein arginine N-methyltransferase 1); assay: PRMT1 binders on small-molecule microarrays, primary screen, biochemical, small-molecule microarray, 635 nm fluorescence (AID 1088); conditions: small-molecule microarray binding, higher = more signal;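 further: binding of Prmt1 protein to compounds spotted on small-molecule microarray slides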
[2] = yeast growth modulation, basal conditions, primary screen, YJM789 clinical isolate, OD600, 24 h (AID 1089);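 further: growth of clinical yeast isolate S. cerevisiae YJM 789 seeded 1000 cells per well; test concentration not given here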; conditions: S. cerevisiae YJM789 growth, higher = more signal, called active from +8 up or from −8 down
[3] = fission yeast growth modulation, primary screen, strain 972, OD600, 24 h, no modulator (AID 1090);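 further: basal condition with compound alone and no growth modifier present; test concentration not given here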; conditions: S. pombe 972 growth, higher = more signal, called active from +8 up or from −8 down
[4] = S. cerevisiae growth modulation with rapamycin, primary screen, strain BY4716, OD600, 96 h (AID 1091); conditions: higher = more signal, called active from +8 up or from −8 down; further: test concentration not given here
[5] = target: Torsin-1A-interacting protein 2 (Homo sapiens) (UniProt Q8NFQ8); assay: LULL1 binders on small-molecule microarray, primary screen, cell lysate, human LULL1 lysate, 635/667 nm fluorescence (AID 1092); conditions: hLULL1 lysate binding, 635 nm fluorescence, higher = more signal;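 further: probe is lysate of COS7 cells overexpressing human LULL1; score merges per-feature 667 nm fluorescence with signal-to-noise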
[6] = E. coli growth modulation, two-sided OD650, primary screen, E. coli filamentation project, strain DRC41, 24 h (AID 1093); conditions: OD650, 24 h, higher = more signal, called active from +8 up or from −8 down;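 further: MC1000 strain lacking acrAB efflux and sulA so SOS filamentation is blocked; test concentration not given here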
[7] = small-molecule microarray binders of probe aLefty2, primary screen, biochemical, biotinylated probe, 635/667 nm fluorescence (AID 1094); conditions: higher = more signal;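 further: score merges spot fluorescence near 667 nm with spot signal-to-noise ratio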
[8] = system: Noggin (protein binding on small-molecule microarray); assay: Noggin binders on small-molecule microarray, primary screen, biochemical, 635/667 nm fluorescence (AID 1095); conditions: 635 nm fluorescence, higher = more signal;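 further: score merges 667 nm feature fluorescence with signal to noise over triplicate slides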
[9] = target: Neurogenic locus notch homolog protein 3 (Homo sapiens) (UniProt Q9UM47); assay: NOTCH3 binders on small-molecule microarray, primary screen, biochemical, 635/667 nm fluorescence (AID 1096); conditions: NOTCH3 binding, 635 nm fluorescence, higher = more signal
[10] = small-molecule microarray binders of probe aEGFR, primary screen, biochemical, biotinylated probe, 635/667 nm fluorescence (AID 1097); conditions: higher = more signal;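 further: probe is a biotinylated anti-EGFR antibody binding compounds printed on slides; score combines fluorescence near 667 nm and signal to noise of each spot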
[11] = system: Plasmodium falciparum Sir2 (PF13_0152, Sir2A); assay: pfSir2 binders on small-molecule microarrays, primary screen, biochemical, small-molecule microarray, 635 nm fluorescence (AID 1098); conditions: small-molecule microarray binding, fluorescence 635 nm; higher = more signal;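 further: score merges spot fluorescence intensity with its signal-to-noise ratio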
[12] = small-molecule microarray binders of probe aDKK1, primary screen, biochemical, biotinylated probe, 635/667 nm fluorescence (AID 1099); conditions: higher = more signal;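 further: score merges 667nm spot fluorescence with signal to noise across triplicate slides; reference of the scale not given here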
[13] = small-molecule microarray binders of probe aCHRDL2, primary screen, biochemical, biotinylated probe, 635/667 nm fluorescence (AID 1100); conditions: higher = more signal
[14] = splicing luciferase reporter signal modulators, primary screen, spliceosome inhibition project, cell-based, HEK293, splice +/- reporter (AID 1101); conditions: luminescence, 24 h, higher = more signal, called active from +8 up or from −8 down;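 further: HEK293 cells carrying a splicing-competent luciferase reporter gene; test concentration not given here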
[15] = target: Fibroblast growth factor 10 (Homo sapiens) (UniProt O15520); assay: FGF10 binders on small-molecule microarrays, primary screen, biochemical, small-molecule microarray, 635 nm fluorescence (AID 1102); conditions: FGF10 binding, fluorescence 635 nm, higher = more signal
[16] = system: glycogen synthase kinase-3 (GSK3A per assay name; protocol says GSK3B); assay: GSK3 binders on small-molecule microarrays, primary screen, biochemical, small-molecule microarray, 635 nm fluorescence, GSK3A (AID 1103); conditions: small-molecule microarray binding, fluorescence 635 nm; higher = more signal; further: the record names both GSK3A and GSK3B
[17] = target: Epidermal growth factor receptor (Homo sapiens) (UniProt P00533); assay: EGFR binders on small-molecule microarrays, primary screen, biochemical, small-molecule microarray, 635 nm fluorescence (AID 1104); conditions: EGFR binding, higher = more signal;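 further: score merges 667 nm emission intensity with spot signal to noise over triplicate slides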
[18] = target: Follistatin-related protein 3 (Homo sapiens) (UniProt O95633); assay: FSTL3 binders on small-molecule microarrays, primary screen, biochemical, small-molecule microarray, 635 nm fluorescence (AID 1105); conditions: FSTL3 binding, higher = more signal;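 further: score merges emission near 667 nm and signal to noise per printed spot across three slides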
[19] = target: Dickkopf-related protein 1 (Homo sapiens) (UniProt O94907); assay: DKK1 binders on small-molecule microarrays, primary screen, biochemical, small-molecule microarray, 635 nm fluorescence scan (AID 1106); conditions: DKK1 binding, higher = more signal;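 further: score merges emission near 667 nm with signal to noise over three replicate slides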
[20] = system: Inhibin beta A chain (activin A); assay: INHBA (activin A) binders on microarrays, primary screen, biochemical, small-molecule microarray, 635 nm fluorescence scan (AID 1107); conditions: small-molecule microarray binding, higher = more signal;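 further: mouse activin A protein probed at 4.33 µg/mL on printed slides; score merges bound-protein fluorescence near 667 nm with spot signal-to-noise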

Sequence of Torsin-1A-interacting protein 2 (Homo sapiens) (Q8NFQ8 whole entry, looked up): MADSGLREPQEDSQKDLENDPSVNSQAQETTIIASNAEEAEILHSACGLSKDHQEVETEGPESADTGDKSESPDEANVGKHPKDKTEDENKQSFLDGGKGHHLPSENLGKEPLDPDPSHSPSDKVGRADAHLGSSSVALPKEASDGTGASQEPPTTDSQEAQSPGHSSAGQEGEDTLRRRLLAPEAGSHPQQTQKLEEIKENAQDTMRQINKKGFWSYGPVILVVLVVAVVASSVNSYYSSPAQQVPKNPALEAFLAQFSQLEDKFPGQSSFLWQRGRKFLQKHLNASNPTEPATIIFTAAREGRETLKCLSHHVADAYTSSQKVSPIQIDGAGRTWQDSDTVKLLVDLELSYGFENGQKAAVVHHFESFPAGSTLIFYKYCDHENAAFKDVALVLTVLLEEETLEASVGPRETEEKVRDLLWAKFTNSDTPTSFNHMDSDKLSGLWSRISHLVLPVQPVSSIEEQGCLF
Sequence of Epidermal growth factor receptor (Homo sapiens) (P00533 whole entry, looked up): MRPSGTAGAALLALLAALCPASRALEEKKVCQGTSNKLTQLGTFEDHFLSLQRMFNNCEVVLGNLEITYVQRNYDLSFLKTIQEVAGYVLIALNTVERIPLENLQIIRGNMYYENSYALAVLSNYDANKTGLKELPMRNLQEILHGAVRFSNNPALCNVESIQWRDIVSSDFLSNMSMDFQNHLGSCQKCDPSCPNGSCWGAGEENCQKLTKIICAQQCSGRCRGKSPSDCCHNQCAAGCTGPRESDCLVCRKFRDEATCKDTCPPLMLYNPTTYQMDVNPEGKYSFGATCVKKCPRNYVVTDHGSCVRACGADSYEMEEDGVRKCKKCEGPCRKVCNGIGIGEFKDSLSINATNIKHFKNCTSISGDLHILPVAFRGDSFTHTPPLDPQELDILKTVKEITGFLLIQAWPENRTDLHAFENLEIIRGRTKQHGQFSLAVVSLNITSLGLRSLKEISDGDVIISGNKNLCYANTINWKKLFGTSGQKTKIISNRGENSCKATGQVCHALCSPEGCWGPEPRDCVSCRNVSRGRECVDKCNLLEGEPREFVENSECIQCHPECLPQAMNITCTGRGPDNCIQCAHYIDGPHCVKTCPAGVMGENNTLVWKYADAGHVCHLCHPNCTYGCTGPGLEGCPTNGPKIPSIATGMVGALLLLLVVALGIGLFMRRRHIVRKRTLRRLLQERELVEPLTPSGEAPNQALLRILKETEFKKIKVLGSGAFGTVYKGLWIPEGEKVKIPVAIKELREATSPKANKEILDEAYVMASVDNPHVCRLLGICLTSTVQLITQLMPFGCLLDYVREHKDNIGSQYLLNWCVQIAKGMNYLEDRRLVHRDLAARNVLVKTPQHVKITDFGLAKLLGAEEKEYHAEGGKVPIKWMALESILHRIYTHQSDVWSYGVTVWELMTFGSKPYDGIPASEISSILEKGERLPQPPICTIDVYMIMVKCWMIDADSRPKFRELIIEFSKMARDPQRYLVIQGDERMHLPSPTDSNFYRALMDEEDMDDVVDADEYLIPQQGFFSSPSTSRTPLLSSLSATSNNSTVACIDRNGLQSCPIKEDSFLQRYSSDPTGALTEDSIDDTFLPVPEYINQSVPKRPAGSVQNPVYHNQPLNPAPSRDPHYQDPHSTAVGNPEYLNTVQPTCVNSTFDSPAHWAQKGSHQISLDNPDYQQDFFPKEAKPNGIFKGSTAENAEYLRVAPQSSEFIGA
Sequence of Fibroblast growth factor 10 (Homo sapiens) (O15520 whole entry, looked up): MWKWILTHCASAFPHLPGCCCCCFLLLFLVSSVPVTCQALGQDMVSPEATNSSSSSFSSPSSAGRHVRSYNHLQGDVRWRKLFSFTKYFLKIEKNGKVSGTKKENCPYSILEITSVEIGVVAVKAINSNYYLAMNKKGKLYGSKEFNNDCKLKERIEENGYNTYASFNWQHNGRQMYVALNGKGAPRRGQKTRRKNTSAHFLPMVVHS
Sequence of Follistatin-related protein 3 (Homo sapiens) (O95633 whole entry, looked up): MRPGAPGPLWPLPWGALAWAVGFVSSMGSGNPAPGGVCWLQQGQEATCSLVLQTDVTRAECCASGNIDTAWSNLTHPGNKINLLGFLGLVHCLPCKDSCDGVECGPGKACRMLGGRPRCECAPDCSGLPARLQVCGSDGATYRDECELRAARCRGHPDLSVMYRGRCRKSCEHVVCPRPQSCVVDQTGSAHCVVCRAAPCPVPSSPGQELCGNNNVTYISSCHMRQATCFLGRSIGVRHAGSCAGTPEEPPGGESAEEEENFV
Sequence of Dickkopf-related protein 1 (Homo sapiens) (O94907 whole entry, looked up): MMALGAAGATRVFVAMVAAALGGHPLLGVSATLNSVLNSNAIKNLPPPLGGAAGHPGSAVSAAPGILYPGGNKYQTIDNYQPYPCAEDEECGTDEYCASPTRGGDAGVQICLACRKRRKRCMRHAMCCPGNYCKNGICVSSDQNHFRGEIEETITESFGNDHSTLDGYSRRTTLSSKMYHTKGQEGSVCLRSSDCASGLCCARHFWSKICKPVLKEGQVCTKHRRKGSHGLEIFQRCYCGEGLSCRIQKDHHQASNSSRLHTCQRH
Sequence of Neurogenic locus notch homolog protein 3 (Homo sapiens) (Q9UM47 whole entry, looked up): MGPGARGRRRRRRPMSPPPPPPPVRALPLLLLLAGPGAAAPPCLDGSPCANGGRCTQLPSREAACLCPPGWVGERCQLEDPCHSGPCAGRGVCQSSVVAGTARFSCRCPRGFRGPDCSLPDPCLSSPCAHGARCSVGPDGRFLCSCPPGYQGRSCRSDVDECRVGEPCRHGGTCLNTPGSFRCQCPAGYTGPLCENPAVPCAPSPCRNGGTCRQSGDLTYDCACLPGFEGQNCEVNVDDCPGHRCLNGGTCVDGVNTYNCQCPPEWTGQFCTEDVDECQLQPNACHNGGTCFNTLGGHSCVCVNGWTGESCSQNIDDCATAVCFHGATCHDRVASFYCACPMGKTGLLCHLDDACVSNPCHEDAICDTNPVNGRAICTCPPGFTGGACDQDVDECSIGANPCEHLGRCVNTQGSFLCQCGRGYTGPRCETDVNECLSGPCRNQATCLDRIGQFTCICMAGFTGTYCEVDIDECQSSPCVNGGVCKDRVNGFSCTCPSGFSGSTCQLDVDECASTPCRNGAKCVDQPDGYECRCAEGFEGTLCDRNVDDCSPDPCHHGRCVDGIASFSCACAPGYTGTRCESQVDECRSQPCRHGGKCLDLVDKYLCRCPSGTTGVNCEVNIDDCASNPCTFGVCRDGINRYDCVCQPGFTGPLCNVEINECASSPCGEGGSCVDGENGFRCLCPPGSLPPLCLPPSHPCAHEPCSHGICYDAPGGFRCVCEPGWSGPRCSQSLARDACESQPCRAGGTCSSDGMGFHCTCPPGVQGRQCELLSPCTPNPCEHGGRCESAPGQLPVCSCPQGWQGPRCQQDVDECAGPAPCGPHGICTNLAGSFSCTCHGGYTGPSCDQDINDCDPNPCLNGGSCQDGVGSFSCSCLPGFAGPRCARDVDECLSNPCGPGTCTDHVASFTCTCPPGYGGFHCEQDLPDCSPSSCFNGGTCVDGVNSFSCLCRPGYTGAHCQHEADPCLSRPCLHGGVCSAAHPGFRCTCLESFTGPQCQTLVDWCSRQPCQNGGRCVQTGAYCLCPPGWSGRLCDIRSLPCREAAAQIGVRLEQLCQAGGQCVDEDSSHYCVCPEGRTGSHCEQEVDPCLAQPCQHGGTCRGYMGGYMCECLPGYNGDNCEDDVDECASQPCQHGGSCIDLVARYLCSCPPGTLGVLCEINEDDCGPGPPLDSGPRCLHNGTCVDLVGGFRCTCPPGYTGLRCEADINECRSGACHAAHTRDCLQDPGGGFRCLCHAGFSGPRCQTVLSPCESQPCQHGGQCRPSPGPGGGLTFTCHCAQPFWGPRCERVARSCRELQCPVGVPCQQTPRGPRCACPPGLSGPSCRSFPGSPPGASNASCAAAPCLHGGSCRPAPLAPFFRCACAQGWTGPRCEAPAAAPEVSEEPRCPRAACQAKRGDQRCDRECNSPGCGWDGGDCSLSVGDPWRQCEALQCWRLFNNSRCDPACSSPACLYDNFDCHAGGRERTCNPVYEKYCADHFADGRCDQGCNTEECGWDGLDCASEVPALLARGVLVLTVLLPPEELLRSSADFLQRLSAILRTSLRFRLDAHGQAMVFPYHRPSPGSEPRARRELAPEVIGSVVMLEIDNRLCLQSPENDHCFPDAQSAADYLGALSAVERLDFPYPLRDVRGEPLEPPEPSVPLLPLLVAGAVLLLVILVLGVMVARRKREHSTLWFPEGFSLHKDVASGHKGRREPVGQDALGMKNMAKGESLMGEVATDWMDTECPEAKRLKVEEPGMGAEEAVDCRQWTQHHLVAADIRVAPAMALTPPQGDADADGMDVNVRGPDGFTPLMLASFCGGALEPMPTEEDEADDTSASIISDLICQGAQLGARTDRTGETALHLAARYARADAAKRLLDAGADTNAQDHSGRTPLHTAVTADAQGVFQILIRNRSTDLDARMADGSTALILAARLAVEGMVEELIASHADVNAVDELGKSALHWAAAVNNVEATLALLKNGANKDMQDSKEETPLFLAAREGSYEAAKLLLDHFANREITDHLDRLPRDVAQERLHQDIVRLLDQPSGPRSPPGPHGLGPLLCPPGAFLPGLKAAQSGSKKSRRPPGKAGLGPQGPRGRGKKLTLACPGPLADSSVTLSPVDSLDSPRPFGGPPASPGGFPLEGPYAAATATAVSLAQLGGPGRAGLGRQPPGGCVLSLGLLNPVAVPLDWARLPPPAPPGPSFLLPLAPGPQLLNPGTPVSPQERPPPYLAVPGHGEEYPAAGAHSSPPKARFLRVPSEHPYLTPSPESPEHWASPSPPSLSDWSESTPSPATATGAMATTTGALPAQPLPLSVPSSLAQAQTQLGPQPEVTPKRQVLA

| SMILES | composite z-score [1] | z-score [2] | z-score [3] | z-score [4] | composite z-score [5] | z-score [6] | composite z-score [7] | composite z-score [8] | composite z-score [9] | composite z-score [10] | composite z-score [11] | composite z-score [12] | composite z-score [13] | z-score [14] | composite z-score [15] | composite z-score [16] | composite z-score [17] | composite z-score [18] | composite z-score [19] | composite z-score [20] |
| --- | --- | --- | --- | --- | --- | --- | --- | --- | --- | --- | --- | --- | --- | --- | --- | --- | --- | --- | --- | --- |
| NCCCCCCNC(=O)[C@H]1C[C@H]2C(=O)NCC(=O)N2[C@H]1c1cccc(OCCO)c1 | 1.58 | 0.23 (inactive) | -1.12 (inactive) | -0.442 (inactive) | 1.59 | 1.1 (inactive) | 0.0537 | 1.5 | 1.15 | -0.034 | 1.56 | 0.0447 | 0.161 | -0.283 (inactive) | 0.641 | 1.1 | 0.544 | 0.563 | 0.978 | -0.0745 |
| CC(C)CNC(=O)[C@@]1(c2ccc([N+](=O)[O-])cc2)CC(=O)N(CC23CC4CC(CC(C4)C2)C3)[C@@H]1c1ccc(CO)cc1 | 1.52 | -1.73 (inactive) | -1.1 (inactive) | 0.226 (inactive) | 2.14 | 2.86 (inactive) | 0.0054 | 0.661 | 0.708 | -0.0897 | 0.947 | 0.0324 | 0.555 | -2.11 (inactive) | 1.24 | 0.715 | 0.283 | 0.58 | 0.127 | 0.328 |
| COc1ccc(CCNC(=O)[C@@]2(Sc3ccc(C)cc3)CC(=O)N(Cc3ccccc3Cl)[C@@H]2c2ccc(CO)cc2I)cc1 | 1.26 | -1.62 (inactive) | -3.24 (inactive) | 1.72 (inactive) | 1.8 | 0.68 (inactive) | 0.0349 | -0.284 | -0.788 | -0.185 | 0.661 | 0.195 | 0.989 | -1.1 (inactive) | -0.778 | 0.351 | -1.08 | -0.78 | -1.15 | 1.24 |
| O=C(O)[C@H]1C[C@H]2C(=O)NCC(=O)N2[C@H]1c1ccc(O)cc1 | 0.294 | -0.512 (inactive) | -0.81 (inactive) | -0.373 (inactive) | 1.05 | 1.68 (inactive) | -0.025 | 0.884 | 0.55 | 0.308 | 0.237 | -0.248 | -0.346 | -0.821 (inactive) | 0.413 | 0.504 | -0.213 | 0.845 | 0.681 | 0.23 |
